Assay results published in PubChem BioAssay (Tox21).
Records with an inconclusive call do not appear. Calls of active or inactive are those of the source. Calls follow the shape of the dose curve; as a rule, active = well fitted inhibition curve with a large enough effect in the repeat runs; inconclusive = weak or mixed curves; inactive = flat fitted curve, though single readings scatter.

Assay: qHTS assay to identify small molecule HDAC inhibitors (AID 1259364); also: nearly all actives have a fitted effect of over 45% in size; as to activity change, negative = inhibition: top concentration of the series differs between compounds
Conditions: HCT-116 HDAC-Glo I/II luminescence, 2 h; series mostly up to 92.4 µM; activity change, negative = inhibition: at the top concentration
Text: U.S. Tox21 Program National Center for Advancing Translational Sciences [NCATS] NIH Chemical Genomics Center [NCGC] U.S. Environmental Protection Agency [EPA] National Institutes of Environmental Health Sciences [NIEHS] National Toxicology Program [NTP] U.S. Food and Drug Administration [FDA] Tox21 Assay Overview: Histone deacetylases (HDACs) are a group of epigenetic enzymes that regulate gene expression by histone deacetylation. HDACs are capable of introducing epigenetic modifications and such aberrations contribute to the onset and progression of several human diseases, thus making HDACs a popular therapeutic target. For identifying endogenous class I/II HDAC inhibitors a homogenous, luminogenic HDAC I/II cell based assay was used to measure the relative activity of class I and II HDACs from cells. Wild type HCT-116 cells were used to screen Tox21 libraries for identifying class I/II HDAC inhibitors.
Tox21 Assay Protocol Summary: HCT-116 cells were dispensed at 1,500 per well in 5uL of culture medium into white solid bottom 1536-well plates (Greiner Bio-One, Monroe, NC) using a Multidrop Combi (Thermo Scientific, Waltham, MA) dispenser. The assay plates were incubated at 37 C and 5% CO2 for an overnight, and then 23nL of compounds dissolved in DMSO and positive control were transferred using a Pintool station (Wako, San Diego, CA). The assay plates were incubated at 37C and 5% CO2 for 2hr. After compound treatment, 4uL of HDAC-Glo reagent (Promega Corporation, Madison, WI) was added to each well of the assay plates using Flying Reagent Dispenser (FRD, Aurora Discovery, San Diego, CA) and incubated the assay plates at room temperature for 30min. The luminescence signal was quantified using a ViewLux plate reader (Perkin Elmer, Shelton, CT).
% is scaled to controls: 0 for no effect and ±100 for the full control effect; potency is read from the fitted curve at half-maximal effect.

Which “activity change, negative = inhibition” value does the source give for `COc1ccc2ccccc2c1` here?
The value was -1.32% (inactive).

For `CCC(=O)OC/C=C(\C)CCC=C(C)C`, which “activity change, negative = inhibition” value is on record?
Its value is -3.8% (inactive).

Which “activity change, negative = inhibition” value does the source give for `CN1CCN(CCCN2c3ccccc3Sc3ccc(Cl)cc32)CC1` here?
Its value is -10.3% [at 42.5 µM] (inactive).

With `CN(C)CCOc1ccc(/C(=C(/CCCl)c2ccccc2)c2ccccc2)cc1` as the compound, how does the “activity change, negative = inhibition” value read?
The value was -3.56% (inactive).

Which “activity change, negative = inhibition” value does the source give for `CC(C)(C)c1cc(CCC(=O)OCCSCCOC(=O)CCc2cc(C(C)(C)C)c(O)c(C(C)(C)C)c2)cc(C(C)(C)C)c1O` here?
Its value is 1.94% [at 42.5 µM] (inactive).

For `CSc1ccc(O)cc1C`, which “activity change, negative = inhibition” value is on record?
The value was -7.98% (inactive).

For `O=C(O)CN(CCCN(CC(=O)O)CC(=O)O)CC(=O)O`, which activity change, negative = inhibition is on record?
The activity change, negative = inhibition was 1.25% [at 19 µM] (inactive).

With `C=C[Si](C)(C)Cl` as the compound, how does the activity change, negative = inhibition read?
Its activity change, negative = inhibition is 3.64% [at 8.39 µM] (inactive).

For `CC(=O)CC(N)=O`, which “activity change, negative = inhibition” value is on record?
Its value is 0.326% (inactive).

With `O=C1C=CC(=O)N1c1cccc(N2C(=O)C=CC2=O)c1` as the compound, how does the “activity change, negative = inhibition” value read?
The value was -21.3% (inactive).

With `CCc1cccc(C)c1N(C(=O)C(=O)O)C(C)COC` (stereo not given) as the compound, how does the “activity change, negative = inhibition” value read?
The value was -0.578% (inactive).

Which “activity change, negative = inhibition” value does the source give for `N#Cc1nc(Cl)c(Cl)c(Cl)c1Cl` here?
The value was -8.47% (inactive).

For `C=C1C(CCl)(CCl)C2(Cl)C(Cl)C(Cl)C1(Cl)C2(Cl)Cl` (stereo not given), which “activity change, negative = inhibition” value is on record?
Its value is 14.1% (inactive).

For `Cc1ccc(Cl)c(N)c1Cl`, which “activity change, negative = inhibition” value is on record?
Its value is 10.4% (inactive).

For `CC1(C)[C@H]2CC[C@]1(C)C(=O)C2`, which “activity change, negative = inhibition” value is on record?
Its value is -5.19% (inactive).

With `CCCCCc1ccc(O)cc1` as the compound, how does the “activity change, negative = inhibition” value read?
Its value is -0.106% (inactive).

For `CCOC=C(C(=O)OCC)C(=O)OCC`, which “activity change, negative = inhibition” value is on record?
The value was -1.06% (inactive).

Which “activity change, negative = inhibition” value does the source give for `Nc1ccc(Cl)c([N+](=O)[O-])c1` here?
Its value is -4.56% (inactive).

With `O=C(CCN1CCC(c2ccccc2)C1)c1ccc2c(c1)OCCO2` (stereo not given) as the compound, how does the “activity change, negative = inhibition” value read?
Its value is 0.285% [at 42.5 µM] (inactive).

Which “activity change, negative = inhibition” value does the source give for `CC/C=C\C/C=C\C/C=C\CCCCCCCC(=O)OC` here?
Its value is 6.26% (inactive).

Which “activity change, negative = inhibition” value does the source give for `Nc1ccc(F)c([N+](=O)[O-])c1` here?
Its value is -0.527% (inactive).

For `COc1ccc(OC)c(N=Nc2c(O)ccc3ccccc23)c1`, which Potency is on record?
Its Potency is 27.3 µM (active).

For `Cn1c(=O)[nH]c2ncn(C)c2c1=O`, which “activity change, negative = inhibition” value is on record?
Its value is 13.3% (inactive).

For `CCCCCN=C(N)N/N=C/c1c[nH]c2ccc(OC)cc12`, which “activity change, negative = inhibition” value is on record?
The value was 2.96% [at 42.5 µM] (inactive).

For `Nc1cc([N+](=O)[O-])ccc1Cl`, which “activity change, negative = inhibition” value is on record?
Its value is -2.26% (inactive).

For `Cn1ccnc1`, which “activity change, negative = inhibition” value is on record?
Its value is -1.68% (inactive).

Which “activity change, negative = inhibition” value does the source give for `CCNc1nc(NC(C)(C)C)nc(OC)n1` here?
The value was 2.58% (inactive).

With `Nc1ccc(Oc2cccc(Oc3ccc(N)cc3)c2)cc1` as the compound, how does the “activity change, negative = inhibition” value read?
Its value is -2.07% (inactive).

With `CCOC(=O)OC(=O)OCC` as the compound, how does the “activity change, negative = inhibition” value read?
Its value is 2.12% (inactive).

Which “activity change, negative = inhibition” value does the source give for `O=C(N[C@H](CO)[C@H](O)c1ccc([N+](=O)[O-])cc1)C(Cl)Cl` here?
The value was 10.2% (inactive).

For `CCCCCCCCCCCCN1CCCC1=O`, which “activity change, negative = inhibition” value is on record?
The value was 1.97% (inactive).

For `CCCCCCCCOC(=O)c1cc(O)c(O)c(O)c1`, which “activity change, negative = inhibition” value is on record?
Its value is -9.86% (inactive).

For `O=C1OC(=O)c2cc(-c3ccc4c(c3)C(=O)OC4=O)ccc21`, which “activity change, negative = inhibition” value is on record?
The value was -0.849% (inactive).

For `NC(=O)c1ccccc1Cl`, which “activity change, negative = inhibition” value is on record?
The value was 0.265% (inactive).

With `CC(O)(c1ccc(Cl)cc1)c1ccc(Cl)cc1` as the compound, how does the “activity change, negative = inhibition” value read?
Its value is 2.25% (inactive).

For `O=S(=O)(c1ccc(OCc2ccccc2)cc1)c1ccccc1O`, which “activity change, negative = inhibition” value is on record?
Its value is -8.24% (inactive).

With `Cc1c[nH]c(=O)[nH]c1=O` as the compound, how does the “activity change, negative = inhibition” value read?
The value was -0.67% (inactive).

Which activity change, negative = inhibition does the source give for `C=CC(=O)OCCOC1C2CCC1C1CC=CC12` (stereo not given) here?
Its activity change, negative = inhibition is 5.48% [at 19 µM] (inactive).

With `C/C=C/C(=O)C1=C(C)C=CCC1(C)C` as the compound, how does the “activity change, negative = inhibition” value read?
The value was 0.134% (inactive).

For `Oc1cccc2c(O)cccc12`, which “activity change, negative = inhibition” value is on record?
Its value is -3.04% (inactive).
